Screens deposited in PubChem by National Center for Advancing Translational Sciences (NCATS).
TDP1 cell noCPT: qHTS for Inhibitors of human tyrosyl-DNA phosphodiesterase 1 (TDP1): qHTS in cells in absence of CPT; Potency, µM (doses to about 46.2 µM), hits mostly inhibitors; AID 686978, 2013; DT40 Tdp1-/- hTDP1 cells, no CPT, ATP luminescence, 48 h; 15% of 420,000 active; note: nearly all actives have a fitted effect of over 55% in size
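Stably hTDP1-transfected Tdp1-null chicken DT40 cells were treated with library compounds minus camptothecin and grown for at least 48 hr at 37 °C, after which cellular ATP was quantified by luminescence.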
IL1B secr inh: blocks inflammasome-driven IL-1 beta release. THP-1 LPS/ATP IL-1B secretion, AlphaLISA, 16 h; hits give low values. activity change, % at 57.5 µM. 4.7% of 360,000 active. AID 743279; in the data active = activity change below about -50%; inconclusive = mostly about -30% to -49%
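THP-1 cells pretreated 1 hr with compounds (up to 57.5 uM final), then stimulated with LPS (250 ng/mL final) plus ATP (1.25 mM final); secreted IL-1B measured by AlphaLISA after 16 hr, decreased signal indicating inhibition.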
ELG1 DNA repair: blocks ELG1-dependent DNA repair in HEK293T cells; 2.3% of 330,000 active; HEK293T ELG1-luciferase reporter, luminescence, 16 h; DNA damage induced by 5-fluorouridine; Potency, µM (top dose mostly 46.1 µM), usual class: inhibitors; note: nearly all actives have a fitted effect of over 55% in size
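5-Fluorouridine DNA damage + compound/DMSO, 2,000 cells/well, 16 h, 37 °C/5% CO2. ONE-Glo, 30 min RT, luminescence. Readout = decrease in reporter signal.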
HT1080NT lethal: kills 2HG-producing HT-1080-NT fibrosarcoma cells; 1.6% of 360,000 active; Potency, µM (doses to about 46.1 µM), most hits filed as cytotoxic; HT-1080-NT fibrosarcoma viability, CellTiter-Glo ATP luminescence, 48 h;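 note: NT is the 2HG producing partner of a matched IDH1 knockdown line; nearly all actives have a fitted effect of over 55% in size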
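Viability of the 2HG-overproducing fibrosarcoma line after 48 hours of compound exposure at 37 degrees C was determined by luminescence with CellTiter-Glo, and concentration-effect curves were then fitted and categorized.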
DT40 TDP1 CPT: growth inhibition of DT40 Tdp1-/-;hTDP1 cells with camptothecin (screen for TDP1 inhibitors); chicken DT40 Tdp1-/-;hTDP1 cells + 20 nM CPT, ATP luminescence, 48 h; 12% of 420,000 active; Potency, µM (highest dose often 46.2 µM), hits mostly inhibitors; note: nearly all actives have a fitted effect of over 55% in size
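Chicken DT40 Tdp1-/- cells stably complemented with human TDP1 were seeded at 400 cells/well in medium containing 20 nM camptothecin, exposed to pin-transferred compounds, and grown at 37 °C for at least 48 hr. Viability was read as ATP luminescence.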
HT1080 IDH1KD tx: toxicity to HT-1080 IDH1 knockdown cells (counter line); 2% of 360,000 active; Potency, µM (doses to about 46.1 µM), usual class: cytotoxic; HT-1080 IDH1 knockdown viability, ATP luminescence, 48 h; AID 686971
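Knockdown cells (IDH1KD HT-1080) received compounds 2 h after plating at 750 cells/well and were kept 48 h at 37 °C in 5% FBS RPMI. A CellTiter-Glo luminescence read gave % activity for curve fitting.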
Each line names hits and unclear results; the compound was inactive in the other large screens. The list is not random: actives were taken first. Their share in the collection is about 19%. Unless noted, calls come from the whole dose curve; as a rule, active = well fitted curve in the direction sought with a large enough effect; inconclusive = small, poorly fitted or top-dose-only effect, or another doubt; inactive = no such curve, though single readings can be large; an effect the other way counts as inactive or inconclusive.

Cc1cc(N=Cc2c(O)n(-c3ccc4c(c3)OCO4)c(=O)c3ccccc23)ccn1	TDP1 cell noCPT 18µM, IL1B secr inh inconclusive, ELG1 DNA repair inconclusive, HT1080NT lethal inconclusive, DT40 TDP1 CPT 18µM, HT1080 IDH1KD tx inconclusive
CCCCN(CC)CCCNC(=O)Nc1sc2nc3n(c(=O)c2c1C)CCC(C)CC3 (stereo not given)	TDP1 cell noCPT 21µM, DT40 TDP1 CPT inconclusive (no result: IL1B secr inh, ELG1 DNA repair, HT1080NT lethal, HT1080 IDH1KD tx)
CCCCC/C=C\C\C=C/C=C/C=C/[C@@H](SC[C@H](NC(=O)CC[C@H](N)C(=O)O)C(=O)NCC(=O)O)[C@@H](O)CCCC(=O)O	none (no result: IL1B secr inh, ELG1 DNA repair, HT1080NT lethal, HT1080 IDH1KD tx)
COc1ccc(N2CCN(C(=O)C(C)n3nc(C)c4sc5ccccc5c4c3=O)CC2)cc1 (stereo not given)	TDP1 cell noCPT 16µM, DT40 TDP1 CPT inconclusive (no result: IL1B secr inh, ELG1 DNA repair, HT1080NT lethal, HT1080 IDH1KD tx)
CC(C)(C)OC(=O)N1CCC(c2c(C(=O)NCCN3CCCC3)cnn2-c2ccc(Cl)cc2)CC1	TDP1 cell noCPT 23µM, DT40 TDP1 CPT inconclusive (no result: IL1B secr inh, ELG1 DNA repair, HT1080NT lethal, HT1080 IDH1KD tx)
Cc1sc(NC(=O)c2ccco2)nc1-c1ccc2c(c1)CC(C)N2C(=O)C1CC1 (stereo not given)	TDP1 cell noCPT 3.5µM, IL1B secr inh -73, ELG1 DNA repair 15µM, HT1080NT lethal 7.9µM, DT40 TDP1 CPT 6.3µM, HT1080 IDH1KD tx 7.9µM
O=[N+]([O-])c1ccc(N2CCN(CCOCCO)CC2)c([N+](=O)[O-])c1	none
O=C(c1cc(C(F)(F)F)cc(C(F)(F)F)c1)N1CCC[C@@]2(CCN(Cc3ccncc3)C2)C1	TDP1 cell noCPT inconclusive (no result: IL1B secr inh, ELG1 DNA repair, HT1080NT lethal, HT1080 IDH1KD tx)
Cn1ncc(Cl)c1C(=O)NCc1ccc(Cl)cc1	TDP1 cell noCPT 8.2µM, ELG1 DNA repair inconclusive, DT40 TDP1 CPT inconclusive
C[C@H]1CN([C@@H](C)CO)C(=O)CCCn2nncc2CO[C@@H]1CN(C)Cc1ccccc1C(F)(F)F	DT40 TDP1 CPT 18µM (no result: ELG1 DNA repair)
c1ccc(C2[C@H]3CN(CC4CCCCC4)[C@H](c4ccccc4)C34CC2(c2cccnc2)C4)cc1 (stereo not given in full)	TDP1 cell noCPT 18µM, DT40 TDP1 CPT 23µM
CC(C)(C)OC(=O)N1CCC(c2c(C(=O)NCCN3CCC(Cc4ccccc4)CC3)cnn2-c2cccc(Cl)c2)CC1	TDP1 cell noCPT 3.7µM, DT40 TDP1 CPT 5.8µM (no result: IL1B secr inh, ELG1 DNA repair, HT1080NT lethal, HT1080 IDH1KD tx)
Cc1cc(C)cc(N(CC(=O)Nc2cccc(C)n2)S(=O)(=O)c2c(C)noc2C)c1	TDP1 cell noCPT 13µM, DT40 TDP1 CPT 21µM
CCc1ccc(NC(=O)C2=CC(c3ccc(OC)c(OC)c3)=NS(=O)(=O)N2C)cc1	TDP1 cell noCPT 18µM, ELG1 DNA repair 13µM, HT1080NT lethal inconclusive, DT40 TDP1 CPT 12µM
CCC(C)NCCOc1ccc(C)cc1[N+](=O)[O-] (stereo not given)	IL1B secr inh -54
COc1cc2ccccc2cc1C(=O)Nc1ccc(C)cc1	TDP1 cell noCPT inconclusive, ELG1 DNA repair inconclusive, HT1080NT lethal inconclusive, DT40 TDP1 CPT inconclusive, HT1080 IDH1KD tx inconclusive
COC(=O)CNc1nc(-c2ccccc2F)nc2ccccc12	TDP1 cell noCPT inconclusive, ELG1 DNA repair inconclusive
Cc1ccc2oc(-c3ccc(NC(=O)c4oc5ccc(Cl)cc5c4C)cc3)nc2c1	none (no result: IL1B secr inh, ELG1 DNA repair, HT1080NT lethal, HT1080 IDH1KD tx)
CC[n+]1ccc(/C=C/c2c[nH]c3ccccc23)cc1	TDP1 cell noCPT 2.06µM, ELG1 DNA repair inconclusive, HT1080NT lethal inconclusive, DT40 TDP1 CPT 2.31µM
O=C(Nc1nnc(S(=O)(=O)N2CCN(c3ccc(F)cc3)CC2)s1)c1ccccc1	ELG1 DNA repair inconclusive
COc1ccc(CNC(=O)CN(c2cc(C)cc(C)c2)S(=O)(=O)c2c(C)noc2C)cc1	TDP1 cell noCPT inconclusive
CSCCC(NC(=O)c1ccccc1Cl)C(=O)NCC(c1ccc(F)cc1)N1CCOCC1 (stereo not given)	none (no result: ELG1 DNA repair)
